According to the antibiotic and cytotoxicity screens of Wong et al. (2023):
Among all 39,000 compounds or so, about 3,300 (8.5%) were called active. Shown is part of a subset that was picked to be rich in actives.

The compounds below were run on HepG2 (assay: cytotoxicity call (relative viability < 0.9)). Conditions: 10 µM.

Row | Compound | cytotoxicity call
1 | COc1ccccc1CNC(=O)C[C@@H]1CC[C@@H]2[C@H](COC[C@@H](O)CN2C(=O)Nc2ccc(F)cc2)O1 | inactive
2 | NC(CC(=O)O)C(=O)O (centres undefined) | inactive
3 | Cn1c(=O)c2c(ncn2CC(=O)Nc2nc3ccccc3[nH]2)n(C)c1=O | inactive
4 | Cn1c(=O)[nH]c(=O)c2c(=O)cc[nH]c21 | inactive
5 | Nc1ncnc(N[C@H]2CCS(=O)(=O)C2)c1[N+](=O)[O-] | inactive
6 | CC1OC(OC2C(O)CC(OC3C(O)CC(OC4CCC5(C)C(CCC6C5CCC5(C)C(C7=CC(=O)OC7)CCC65O)C4)OC3C)OC2C)CC(O)C1O (centres undefined) | active
7 | C[C@@H]1CN([C@H](C)CO)C(=O)c2cccc(NC(=O)NC3CCCCC3)c2O[C@H]1CN(C)Cc1ccc(Cl)c(Cl)c1 | inactive
8 | COc1ccc(S(=O)(=O)N(C)C[C@@H]2Oc3ccc(NS(=O)(=O)c4ccc(C)cc4)cc3CC(=O)N([C@H](C)CO)C[C@@H]2C)cc1 | inactive
9 | Cc1ccc(S(=O)(=O)N(C)C[C@H]2Oc3ccc(NC(=O)CCN4CCOCC4)cc3C(=O)N([C@@H](C)CO)C[C@H]2C)cc1 | inactive
10 | COC(=O)c1ccc(O)cc1 | inactive
11 | Cc1ccc(C(C)C)c(O)c1 | inactive
12 | C[C@@H]1CCCCO[C@H](CN(C)Cc2ccc3c(c2)OCO3)[C@@H](C)CN([C@H](C)CO)C(=O)c2cc(NC(=O)Nc3ccccc3)ccc2O1 | inactive
13 | COCCNC(=O)C[C@H]1CC[C@H]2[C@@H](COC[C@H](O)CN2C(=O)Nc2ccc3c(c2)OCO3)O1 | inactive
14 | C[C@H]1CN([C@@H](C)CO)C(=O)c2cccc(NS(=O)(=O)c3cccs3)c2O[C@H]1CN(C)S(C)(=O)=O | inactive
15 | Cc1ccc(S(=O)(=O)Nc2ccc3c(c2)C(=O)N([C@@H](C)CO)C[C@H](C)[C@H](CN(C)Cc2ccc(Cl)c(Cl)c2)O3)cc1 | inactive
16 | C[C@@H]1CCCCO[C@H](CN(C)Cc2ccc3c(c2)OCO3)[C@H](C)CN([C@@H](C)CO)C(=O)c2cc(NC(=O)Cc3ccccc3)ccc2O1 | inactive
17 | O=C(C[C@@H]1C=C[C@H](NC(=O)C2CCC2)[C@H](CO)O1)NCCCN1CCOCC1 | inactive
18 | C[C@@H]1CCCCO[C@@H](CN(C)Cc2ccc(C(F)(F)F)cc2)[C@@H](C)CN([C@H](C)CO)C(=O)c2cc(NC(=O)Nc3ccccc3)ccc2O1 | inactive
19 | COc1ccc2c3c(n(c2c1)C)[C@H](CO)N(C[C@]13CN(C1)S(=O)(=O)C)C(=O)CN(C)C | inactive
20 | C[C@@H]1CN([C@H](C)CO)C(=O)c2cc(NS(=O)(=O)c3cn(C)cn3)ccc2O[C@H]1CN(C)S(=O)(=O)c1cccs1 | inactive

Row | Compound | cytotoxicity call
21 | N[C@@H](CN1C=CC(=O)C(=O)C1)C(=O)O | inactive
22 | O=C(C[C@@H]1C=C[C@H](NS(=O)(=O)c2ccc(F)cc2)[C@H](CO)O1)N1CCC(Cc2ccccc2)CC1 | inactive
23 | CC(C)C(=O)Nc1ccc([N+](=O)[O-])c(C(F)(F)F)c1 | active
24 | C[C@H]1CCCCO[C@H](CN(C)CC2CCCCC2)[C@@H](C)CN([C@@H](C)CO)C(=O)c2cc(NC(=O)Cc3ccccc3)ccc2O1 | active
25 | COc1ccc(CN(C)C[C@H]2OCCCC[C@@H](C)Oc3ccc(NS(=O)(=O)c4ccc(C)cc4)cc3C(=O)N([C@@H](C)CO)C[C@@H]2C)cc1 | inactive
26 | C[C@H](CO)N1C[C@H](C)[C@@H](CN(C)C(=O)c2ccc3c(c2)OCO3)Oc2ncc(C3=CCCC3)cc2C1=O | inactive
27 | COc1ccc(CN(C)C[C@@H]2Oc3ccc(NC(=O)Nc4ccc(C(F)(F)F)cc4)cc3C(=O)N([C@@H](C)CO)C[C@H]2C)cc1 | active
28 | C[C@@H]1CN([C@@H](C)CO)C(=O)c2cccc(NC(=O)c3cnccn3)c2O[C@H]1CN(C)C(=O)NC1CCCCC1 | inactive
29 | Nc1ncn(C(=O)c2ccccc2)n1 | inactive
30 | Nc1ccc(CCNc2ncnc3c2ncn3[C@@H]2O[C@H](CO)[C@@H](O)[C@H]2O)cc1 | inactive
31 | O=C(/C=C/c1ccc(O)c(O)c1)O[C@@H]1C[C@@](O)(C(=O)O)C[C@@H](O)[C@@H]1O | active
32 | CCN1CCC(N(C)S(=O)(=O)c2cn(C)c(=O)n(C)c2=O)CC1 | inactive
33 | COc1ccccc1C#Cc1cnc2c(c1)C(=O)N([C@@H](C)CO)C[C@@H](C)[C@@H](CN(C)C(=O)CC1CC1)O2 | inactive
34 | C[C@@H]1CN([C@H](C)CO)C(=O)c2cccc(NC(=O)Nc3ccc(F)cc3)c2O[C@@H]1CN(C)Cc1ccc(C(=O)Nc2ccccc2N)cc1 | inactive
35 | C[C@H]1CN([C@@H](C)CO)C(=O)c2cc(NS(C)(=O)=O)ccc2O[C@H]1CN(C)C(=O)Nc1ccc(C(F)(F)F)cc1 | active
36 | COc1ccc(NC(=O)Nc2ccc3c(c2)C(=O)N([C@H](C)CO)C[C@H](C)[C@H](CN(C)Cc2ccncc2)OCCCC[C@@H](C)O3)cc1 | inactive
37 | CC(=C/C(=O)O)/C=C/c1ccccc1 | inactive
38 | Cn1cnc(S(=O)(=O)N[C@@H]2C=C[C@@H](CC(=O)NCC3CC3)O[C@H]2CO)c1 | inactive
39 | COC(=O)C1=CO[C@@H](O[C@@H]2O[C@H](CO)[C@@H](O)[C@H](O)[C@H]2O)[C@@H]2[C@@H](C)[C@@H](O)C[C@H]12 | inactive
